DNA Pol III inh: inhibitors of bacterial DNA polymerase III holoenzyme; 0.25% of 71,000 active; Potency, µM (highest dose often 57.1 µM), for inactives: top-dose activity change, negative = inhibition; reconstituted DNA polymerase III holoenzyme replication, biochemical; note: potency is the fitted concentration of half-maximal effect; % is set by controls: 0 for no effect and ±100 for the full control effect
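Reconstituted *E. coli* holoenzyme (0.35 nM Pol III, 1 nM beta, 154 nM SSB, 2 nM primase) was preincubated with compound for 15 min at RT. Synthesis on 1.4 nM ssM13Gori ran 35 min, then was stopped with PicoGreen/EDTA and read as dsDNA fluorescence.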
BRCT inh red: inhibitors of human BRCA1 BRCT-phosphoprotein interaction (red fluorophore); Potency, µM (titrated, usually from 76.9 µM), inactives show at the highest dose activity change, negative = inhibition, usual class: inhibitors; P38398; 0.03% of 75,000 active; AID 892; BRCT-phosphopeptide binding, red fluorescence polarization; note: % is set by controls: 0 for no effect and ±100 for the full control effect
Target sequence (P38398 whole entry, looked up): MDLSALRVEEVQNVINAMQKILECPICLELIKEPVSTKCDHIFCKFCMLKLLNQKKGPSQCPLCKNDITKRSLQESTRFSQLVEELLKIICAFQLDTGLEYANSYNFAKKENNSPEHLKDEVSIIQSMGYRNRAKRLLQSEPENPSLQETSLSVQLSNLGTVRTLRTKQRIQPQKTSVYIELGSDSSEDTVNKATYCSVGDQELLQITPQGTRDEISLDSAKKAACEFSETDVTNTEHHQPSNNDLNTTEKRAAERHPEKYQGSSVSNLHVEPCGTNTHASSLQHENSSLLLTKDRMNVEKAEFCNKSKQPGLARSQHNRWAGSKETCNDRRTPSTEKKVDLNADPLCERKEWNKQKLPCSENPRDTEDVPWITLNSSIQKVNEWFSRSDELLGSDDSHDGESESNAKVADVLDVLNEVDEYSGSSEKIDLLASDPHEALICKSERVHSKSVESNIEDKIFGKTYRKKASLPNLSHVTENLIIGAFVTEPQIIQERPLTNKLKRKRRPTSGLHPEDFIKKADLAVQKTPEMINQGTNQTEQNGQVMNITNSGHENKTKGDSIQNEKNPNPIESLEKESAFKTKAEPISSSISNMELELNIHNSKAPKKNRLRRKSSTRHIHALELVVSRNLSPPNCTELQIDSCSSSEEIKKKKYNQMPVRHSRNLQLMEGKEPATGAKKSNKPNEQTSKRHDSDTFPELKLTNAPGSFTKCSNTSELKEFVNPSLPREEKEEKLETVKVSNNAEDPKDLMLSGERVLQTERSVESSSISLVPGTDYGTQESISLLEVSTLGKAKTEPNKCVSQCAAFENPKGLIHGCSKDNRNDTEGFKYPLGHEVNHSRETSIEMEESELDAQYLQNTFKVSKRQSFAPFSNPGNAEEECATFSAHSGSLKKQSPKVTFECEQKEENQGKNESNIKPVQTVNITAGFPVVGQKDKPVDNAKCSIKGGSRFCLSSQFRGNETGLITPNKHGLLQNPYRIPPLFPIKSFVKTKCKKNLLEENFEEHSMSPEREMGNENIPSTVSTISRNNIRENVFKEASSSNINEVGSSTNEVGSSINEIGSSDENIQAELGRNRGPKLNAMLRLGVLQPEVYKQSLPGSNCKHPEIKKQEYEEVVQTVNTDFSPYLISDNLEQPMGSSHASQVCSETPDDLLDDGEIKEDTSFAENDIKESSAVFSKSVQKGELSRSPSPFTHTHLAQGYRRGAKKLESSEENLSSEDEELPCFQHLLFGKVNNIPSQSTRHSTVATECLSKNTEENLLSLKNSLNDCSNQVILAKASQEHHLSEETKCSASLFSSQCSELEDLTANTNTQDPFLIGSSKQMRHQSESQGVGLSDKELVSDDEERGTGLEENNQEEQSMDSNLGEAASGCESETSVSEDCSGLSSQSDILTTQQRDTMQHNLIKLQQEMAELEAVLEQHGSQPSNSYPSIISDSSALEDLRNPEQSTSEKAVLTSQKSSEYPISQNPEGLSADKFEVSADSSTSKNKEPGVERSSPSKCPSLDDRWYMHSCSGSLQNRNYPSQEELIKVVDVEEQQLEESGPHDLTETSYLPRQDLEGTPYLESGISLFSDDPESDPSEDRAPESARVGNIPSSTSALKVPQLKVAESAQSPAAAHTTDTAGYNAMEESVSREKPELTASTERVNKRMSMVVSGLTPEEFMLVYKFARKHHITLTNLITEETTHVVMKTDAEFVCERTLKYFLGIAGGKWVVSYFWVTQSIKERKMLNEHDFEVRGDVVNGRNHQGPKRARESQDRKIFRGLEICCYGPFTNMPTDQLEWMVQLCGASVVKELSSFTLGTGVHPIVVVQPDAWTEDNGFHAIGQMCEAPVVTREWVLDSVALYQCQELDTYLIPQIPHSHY
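Rhodamine-labelled pBACH1 10-mer (100 nM) bound to BRCT domain (100 nM) at pH 7.3; compounds incubated 12 min room temperature, polarization read. Free peptide defines full inhibition; unlabelled decapeptide titrated as control.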
BRCT inh green: BRCA1 BRCT-phosphoprotein interaction inhibition | P38398 | BRCA1 BRCT-phosphopeptide binding, green fluorescence polarization | Potency, µM (highest dose often 76.9 µM), inactives show at the top dose activity change, negative = inhibition, most hits filed as inhibitors | 0.05% of 75,000 active;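 note: potency is the fitted concentration of half-maximal effect; plate controls were peptide without protein for full effect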
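Compounds were incubated for 12 min at room temperature with a complex of 100 nM fluorescein-tagged pBACH1 decapeptide and 250 nM His-tagged BRCT protein. Buffer was phosphate pH 7.3 with EDTA, DTT and Tween 20. Disruption of binding lowers the polarization signal.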
HEK293 cAMP ctrl: parental HEK293 cAMP activation (counter-screen). parental HEK293 CNG cAMP sensor, membrane potential fluorescence. Potency, µM (doses to about 57.1 µM), without a hit: at the top dose activation, usual class: activators. 2.5% of 73,000 active. AID 938; note: potency is the fitted concentration of half-maximal effect; % of control where 0% means no effect; nearly all actives have a fitted effect of over 55% in size
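Parental HEK 293 cells stably expressing a modified CNG channel (no TSHR) report cAMP rise as membrane depolarization. Membrane potential dye with 100 uM RO 20-1724 was loaded for 60 min at room temperature, then compound added for 30 min; fluorescence read at 590 nm.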
TSHR agonist: agonists of human thyroid stimulating hormone receptor; Potency, µM (highest dose often 57.1 µM), for the others: top-dose activation, hits mostly activators; AID 926; 0.48% of 73,000 active; HEK293-CNG-TSHR cells (CNG channel as cAMP sensor), membrane potential dye, cAMP; P16473; active = well fitted activation curve with a large enough effect in the main read-out, with a control signal flat, not every such curve was filed as active; inconclusive = small, poorly fitted or top-dose-only effect, or a change in a side signal; inactive = no such curve, though single readings can be large or run the other way; % of control where 0% means no effect;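 note: the control signal comes from parental cells without the receptor; potency is the fitted concentration of half-maximal effect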
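HEK 293 cells stably expressing TSHR and a cAMP-gated CNG channel; parental CNG-only cells as counterscreen. Cells preloaded 60 min with membrane potential dye plus 100 uM RO 20-1724, then compound 30 min; fluorescence read at 590 nm.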
YjeE inh: displaces an ADP probe from E. coli YjeE (TsaE); AID 605; Potency, µM; P0AF67; purified YjeE enzyme, qHTS inhibition assay; 0.05% of 71,000 active
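Purified YjeE (10 uM) with BODIPY Texas Red-labeled ADP probe (2 uM); compounds pin-transferred, 15 min at room temperature. Binding inhibition read as decreased fluorescence polarization; ADP titration as control.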
An asterisk follows results filed as active; i = inactive; ? = inconclusive; · = no result given; ! = not active in a repeat; [ ] = another dose, or the depositor's remark. Sampled rows, rich in hits. Any-hit rate of the full collection: about 3.2%. Unless noted, calls come from the whole dose curve; as a rule, active = well fitted curve in the direction sought with a large enough effect; inconclusive = small, poorly fitted or top-dose-only effect, or another doubt; inactive = no such curve, though single readings can be large; an effect the other way counts as inactive or inconclusive.

SMILES	DNA Pol III inh	BRCT inh red	BRCT inh green	HEK293 cAMP ctrl	TSHR agonist	YjeE inh
COc1ccc(C2c3c(oc4c(C)cc(C)cc4c3=O)C(=O)N2Cc2cccnc2)cc1OC (configuration not stated)	-2.0%	1.1%	-4.4%	-0.7%	6.5%	i
O=C(CCC1N=C2c3ccccc3N=C(SCc3ccc(F)cc3)N2C1=O)NCc1ccco1 (configuration not stated)	-3.3%	2.1%	-4.6%	?	?	i
COc1ccc(-c2noc(CN(C(=O)c3ccc(OC(C)=O)cc3)C(C)C)n2)cc1OC	-7.4%	-0.3%	1.2%	0.9%	25.1µM*	i
CC(=O)Oc1ccc(/C=C\C(=O)C[C@@H]2O[C@@H](Oc3cc(OC(C)=O)c4c(c3)O[C@@H](c3ccc(OC(C)=O)cc3)CC4=O)[C@H](OC(C)=O)[C@H](OC(C)=O)[C@@H]2OC(C)=O)cc1	-4.0%	·	·	-4.6%	-4.6%	i
O=C(NCCCN1CCCC1)C1CCN(C(=O)c2cc3sccc3n2Cc2ccc(F)cc2)CC1	0.8%	0.8%	3.9%	5.3%	2.8%	i
CCOC(=O)OCC1OC(c2ccccc2)C=CC1Oc1cccc(N(C)C)c1 (configuration not stated)	·	1.3%[15.4 µM]	-0.2%[15.4 µM]	7.2%[11.4 µM]	14.2%[11.4 µM]	·
C1COC1	-4.2%	0.7%	0.3%	?	?	i
Cc1ccc(OCc2nnc(SCC(=O)c3ccccc3)n2Cc2ccco2)cc1	-3.8%	-2.7%	2.3%	?	?	i
CCN(C(=O)c1cc2cc3ccc(C)cc3nc2o1)c1ccc(OC)cc1	0.2%	0.1%	0.7%	39.8µM*	?	i
CCC(C)(c1ccc(C(=O)OC)s1)c1ccc(C(=O)OC)s1	-5.8%	0.8%	2.3%	20µM*	?	i
CC(C)(C)c1cc(/C=C(\C#N)C(N)=S)cc(C(C)(C)C)c1O	-3.7%	0.9%	25.4%	3.16µM*	?	i
CCOc1ccccc1C(=O)Nc1cc(OC)ccc1OC	·	-0.4%	-2.8%	25.1µM*	?	·
Clc1ccccc1C(c1ccccc1)(c1ccccc1)n1ccnc1	-3.7%[25.6 µM]	-1.0%	-1.1%[3.08 µM]	20.9%[25.6 µM]	39.8µM*!	i
O=C(O)c1cc(-c2ccccc2)nc2ccccc12	-0.4%	-2.3%	0.4%	-3.7%	3.4%	i
CC[C@H](NC(C)C)[C@H](O)c1ccc(O)c(O)c1	-4.7%[25.6 µM]	-1.1%[34.4 µM]	-4.3%[34.4 µM]	0.251µM*	?	i
CN(C)c1ncc2ncc(=O)n(CCc3ccccc3)c2n1	-13.3%	1.5%	-1.3%	12.6µM*	?	i
COc1ccc(OC)c(N2C(=O)[C@@H]3C(c4ccccc4Cl)=NO[C@@H]3C2=O)c1	31.6µM*	-3.3%	-2.7%	1.3%	·	i
C[C@@H]1[C@H](C)CC[C@@]2(C(=O)O[C@H]3O[C@@H](CO[C@H]4O[C@@H](CO)[C@@H](O[C@H]5O[C@@H](C)[C@@H](O)[C@@H](O)[C@@H]5O)[C@@H](O)[C@@H]4O)[C@@H](O)[C@@H](O)[C@@H]3O)CC[C@]3(C)C(=CC[C@H]4[C@@]5(C)C[C@@H](O)[C@@H](O)[C@](C)(CO)[C@@H]5CC[C@@]43C)[C@@H]12	-3.7%[25.6 µM]	-0.2%[34.4 µM]	-1.1%[34.4 µM]	0.3%[25.6 µM]	·	i
CCC(C)(C)n1nnnc1C(c1ccncc1)N1CCN(c2cccc(OC)c2)CC1 (configuration not stated)	0.9%	-0.7%	-2.8%	2.51µM*	?	i
COc1ccccc1N1CCN(C(c2ccc(Cl)cc2)c2nnnn2C(C)(C)C)CC1 (configuration not stated)	1.0%	-0.3%	-0.8%	2µM*	?	i
Cc1ccc(-c2nn3c(-c4ccco4)nnc3c3ccccc23)cc1S(=O)(=O)NCC1CCCO1 (configuration not stated)	-0.3%	3.4%	6.1%	20µM*	?	i
CN1CCc2ccccc2[C@@H]1Cc1ccccc1NC(=O)c1sc2ccccc2c1Cl	-2.9%[11.4 µM]	-1.6%[15.4 µM]	-2.8%[15.4 µM]	12.2%[11.4 µM]	·	i
CCOc1ccccc1C(=O)Nc1cc(Cl)ccc1O	0.6%	1.2%	-2.7%	-33.1%	?	i
CN(C)c1ncc2nc(-c3ccccc3)c(=O)n(Cc3ccc(F)cc3)c2n1	-10.6%	-0.7%	-2.8%	5.01µM*	?	i
O=[N+]([O-])c1cccc2c[nH]nc12	15.8µM*	-18.1%	-8.1%	10.7%	·	i
SMILES	DNA Pol III inh	BRCT inh red	BRCT inh green	HEK293 cAMP ctrl	TSHR agonist	YjeE inh
COc1ccc(-c2nnc(CSc3nc4ccccc4c(=O)n3CC(C)C)o2)cc1OC	0.9%	-0.4%	1.2%	7.94µM*	?	i
CCOC(=O)Cn1nnnc1C(CC)N(Cc1cc2ccc(C)cc2[nH]c1=O)C1CCCC1 (configuration not stated)	-3.6%	-1.5%	-3.5%	15.8µM*	?	i
O=C1c2ccccc2N2C(=O)c3ccccc3C2N1Cc1ccco1 (configuration not stated)	-5.5%	-0.9%	4.7%	25.1µM*	?	i
O=C(CN1CCOCC1)Nc1ccccc1-c1ccccc1	-5.6%	2.6%	-1.4%	14.0%	4.4%	i
CCOC(=O)c1ccccc1NC(=O)CSc1nnc(Cc2cccn2C)n1-c1ccc(C)cc1	-4.0%	-0.8%	3.8%	31.6µM*	?	i
COC(=O)CNC(=O)C1(C)C=CC2(CCCCC2)N1C(C)=O (configuration not stated)	-0.8%	0.3%	-2.7%	-2.5%	7.1%	i
CC[C@@]1([N+](=O)[O-])C[C@H]2C=C[C@@H]1C2	-15.2%[11.4 µM]	-1.1%[15.4 µM]	-0.7%[15.4 µM]	-7.8%[11.4 µM]	0.8%[11.4 µM]	i
CCN1CCN(S(=O)(=O)c2ccc3[nH]c(=O)oc3c2)CC1	2.8%	0.7%	-0.3%	31.6µM*	?	i
CCOC(=O)c1ccc2c(c1)C1C=CCC1C(C(=O)O)N2 (configuration not stated)	15.8µM*	?	-29.0%	2.4%	3.9%	i
Nn1c(SCC(=O)NC2CCCCC2)nnc1-c1ccccc1	-2.6%	0.3%	0.2%	7.4%	-1.0%	i
O=C1CCc2cc(OCCCCc3nnnn3C3CCCCC3)ccc2N1	-4.7%	-1.0%	-2.5%	?	25.1µM*	i
COCOc1ccc(Br)cc1C(=O)[C@H]1O[C@H]1c1cccc(OC)c1	·	0.1%[15.4 µM]	-1.8%[15.4 µM]	?	?	·
Cc1ccccc1OCc1nc(-c2ccccc2)no1	-8.4%	-0.1%	-0.7%	?	?	i
COc1ccc(C(=O)n2c(-c3ccco3)nc3ccccc32)cc1	-0.8%	-0.9%	-0.1%	25.1µM*	?	i
CC(C)CNC(=O)CN(C1CCCCC1)S(=O)(=O)c1ccccc1	-4.3%	1.2%	-1.5%	29.0%	31.6µM*	i
CCCCOC(=O)C1=C(C)Nc2ncnn2C1c1cccc(OC)c1 (configuration not stated)	-2.1%	-0.7%	0.3%	10.7%	5.6%	i
Clc1c(CSc2nc3ccccc3o2)nc2sccn12	-5.3%	-2.5%	1.0%	31.6µM*	?	i

Screening data from PubChem BioAssay.
